# Structures can show the parent of a compound that is named as a salt.
# Tested on: Saccharomyces cerevisiae BY4741 SeMeCo community
# Assay: z-score of subpopulation abundance vs DMSO median, subpopulation auxotrophic for HLUM; higher = larger share of this subpopulation than in DMSO controls
# Settings: 10 µM; 24 h; SM minimal medium; subpopulation (auxotrophy): HLUM
# Method: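 Fluorescent four-plasmid SeMeCo (self-establishing metabolically cooperating S. cerevisiae BY4741 community; plasmids pH-mRuby2, pL-mWasabi, pU-eCFP, pM-TagRFP657) was grown 24 h in minimal SM medium with each Selleck FDA-approved drug at 10 µM in 384-well plates. Cells were fixed and imaged by high-content confocal microscopy. For each auxotrophic subpopulation (and the prototroph), a z-score gives the deviation from the DMSO vehicle-control population median.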
row,SMILES,z-score of subpopulation abundance
1,CN(C)CC(c1ccc(O)cc1)C1(O)CCCCC1 (stereo not given) [Desvenlafaxine],-0.91
2,CC(=O)OCC(COC(C)=O)OC(C)=O [Triacetin],-0.48
3,O=C1CCc2cc(OCCCCc3nnnn3C3CCCCC3)ccc2N1 [Cilostazol],-0.57
4,Cc1cc(C)nc(NS(=O)(=O)c2ccc(N)cc2)n1 [Sulfamethazine Sodium Salt],0.81
5,CC1(C)S[C@@H]2[C@H](NC(=O)Cc3ccccc3)C(=O)N2[C@H]1C(=O)O [Benzylpenicillin potassium],0.88
6,C#CCN[C@@H]1CCc2ccccc21 [Rasagiline Mesylate],0.44
7,CC(C)(C)C1CCC(CC2=C(O)c3ccccc3C(=O)C2=O)CC1 (stereo not given) [Buparvaquone],0.04
8,Cc1ccsc1/C=C/C1=NCCCN1C [Morantel tartrate],-0.47
9,Cc1onc(-c2ccccc2)c1-c1ccc(S(N)(=O)=O)cc1 [Valdecoxib],-0.56
10,CCS(=O)(=O)CCn1c([N+](=O)[O-])cnc1C [Tinidazole],-0.4
11,CCCNCC(O)COc1ccccc1C(=O)CCc1ccccc1 (stereo not given) [Propafenone HCl],0.05
12,NC[C@@H]1O[C@H](O[C@H]2[C@@H](O)[C@H](O[C@@H]3[C@@H](O)[C@H](N)C[C@H](N)[C@H]3O[C@H]3O[C@H](CN)[C@@H](O)[C@H](O)[C@H]3N)O[C@@H]2CO)[C@H](N)[C@@H](O)[C@@H]1O [Neomycin sulfate],0.16
13,NC(=O)Cc1cccc(C(=O)c2ccccc2)c1N [Nepafenac],0.1
14,Cc1ncc([N+](=O)[O-])n1C [Dimetridazole],0.31
15,COC(=O)C1=C(C)NC(C)=C(C(=O)OC(C)(C)CN(C)CCC(c2ccccc2)c2ccccc2)C1c1cccc([N+](=O)[O-])c1 (stereo not given) [Lercanidipine],1.54
16,CCCN1CCCC[C@H]1C(=O)Nc1c(C)cccc1C [Ropivacaine],-0.55
17,CC1(C)S[C@@H]2[C@H](NC(=O)C(C(=O)O)c3ccccc3)C(=O)N2[C@H]1C(=O)O (stereo not given in full) [Carbenicillin disodium],-0.61
18,O=C([O-])CC(O)(CC(=O)[O-])C(=O)[O-].O=C([O-])CC(O)(CC(=O)[O-])C(=O)[O-].[Bi+3].[K+].[K+].[K+].[K+].[K+] [Bismuth Subcitrate Potassium],0.65
19,COc1ncnc(NS(=O)(=O)c2ccc(N)cc2)c1OC [Sulfadoxine],0.32
20,CC[C@H]1OC(=O)[C@H](C)[C@@H](O[C@H]2C[C@@](C)(OC)[C@@H](O)[C@H](C)O2)[C@H](C)[C@@H](O[C@@H]2O[C@H](C)C[C@H](N(C)C)[C@H]2O)[C@](C)(O)C[C@@H](C)C(=O)[C@H](C)[C@H]2OC(=O)O[C@@]21C [Erythromycin Cyclocarbonate],0.39

row,SMILES,z-score of subpopulation abundance
1,c1ccc(-c2ccc(C(c3ccccc3)n3ccnc3)cc2)cc1 (stereo not given) [Bifonazole],2.46
2,C/C(=C\C(=O)OCCCCCCCCC(=O)O)C[C@@H]1OC[C@H](C[C@@H]2O[C@H]2[C@@H](C)[C@H](C)O)[C@@H](O)[C@H]1O [Mupirocin calcium],-0.25
3,Cc1cc(NS(=O)(=O)c2ccc(N)cc2)no1 [Sulfamethoxazole],-0.41
4,CCc1c2c(nc3ccc(OC(=O)N4CCC(N5CCCCC5)CC4)cc13)-c1cc3c(c(=O)n1C2)COC(=O)[C@]3(O)CC [Irinotecan HCl Trihydrate],0.04
5,Cc1nnc(SCC2=C(C(=O)O)N3C(=O)[C@@H](NC(=O)Cn4cnnn4)[C@H]3SC2)s1 [Cefazolin Sodium],-0.81
6,CN[C@H]1CC[C@@H](c2ccc(Cl)c(Cl)c2)c2ccccc21 [Sertraline HCl],-0.97
7,NCCc1ccc(O)c(O)c1 [Dopamine HCl],-0.04
8,CCCN1C[C@H](C)[C@@H](O)[C@](C)(O)[C@@H](CC)OC(=O)[C@H](C)[C@@H](O[C@H]2C[C@@](C)(OC)[C@@H](O)[C@H](C)O2)[C@H](C)[C@@H](O[C@@H]2O[C@H](C)C[C@H](N(C)C)[C@H]2O)[C@](C)(O)C[C@H]1C [Gamithromycin],-0.18
9,CC(=O)[C@H]1CC[C@H]2[C@@H]3CCC4=CC(=O)CC[C@]4(C)[C@H]3CC[C@]12C [Progesterone],-1
10,Nc1nc2c(ncn2COCCO)c(=O)[nH]1 [Aciclovir],0.48
11,CCCCN(CCCC)CC(O)c1cc(Cl)cc2c1-c1ccc(Cl)cc1/C2=C/c1ccc(Cl)cc1 (stereo not given) [Lumefantrine],-0.39
12,CC(=O)Oc1ccccc1C(=O)O [Aspirin],-0.5
13,CC[C@H]1OC(=O)[C@H](C)[C@@H](O[C@H]2C[C@@](C)(OC)[C@@H](O)[C@H](C)O2)[C@H](C)[C@@H](O[C@@H]2O[C@H](C)C[C@H](N(C)C)[C@H]2O)[C@](C)(O)C[C@@H](C)C(=O)[C@H](C)[C@@H](O)[C@]1(C)O [Erythromycin],0.28
14,CN(Cc1ccc(C(C)(C)C)cc1)Cc1cccc2ccccc12 [Butenafine HCl],0.01
15,CNC1CCCN(c2c(F)cc3c(=O)c(C(=O)O)cn(C4CC4)c3c2OC)C1 (stereo not given) [Balofloxacin],-0.35
16,CC1(C)S[C@@H]2[C@H](NC(=O)[C@H](N)c3ccc(O)cc3)C(=O)N2[C@H]1C(=O)O [Amoxicillin Sodium],-0.2
17,O=C1CN(/N=C/c2ccc([N+](=O)[O-])o2)C(=O)N1 [Nitrofurantoin],-0.04
18,CCC[C@@H]1C[C@@H](C(=O)N[C@@H]([C@H]2O[C@H](SC)[C@H](O)[C@@H](O)[C@H]2O)[C@@H](C)O)N(C)C1 [Lincomycin Hydrochloride Monohydrate],0.63
19,COC(=O)C1=C(C)NC(C)=C(C(=O)OCCN2CCN(C(c3ccccc3)c3ccccc3)CC2)C1c1cccc([N+](=O)[O-])c1 (stereo not given) [Manidipine],0.6
20,O=C1CN2Cc3c(ccc(Cl)c3Cl)N=C2N1 [Anagrelide HCl],0.12
